Consider ten compounds from PubChem BioAssay.

Each structure is given as a SMILES string. Unmarked numbers belong to inactive results.

A short description of the assay: E. coli DRC41 culture turbidity changes, primary screen, E. coli filamentation inducer project, strain DRC41, OD650, 48 h (AID 1152).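 Also: E. coli MC1000 strain DRC41 lacking acrAB efflux pump and sulA.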 Particulars: E. coli DRC41 (acrAB sulA), higher = more signal, called active from +8 up or from −8 down.
As for `COc1ccc(C(O)C2C=CC3C(=O)N(C)C(=O)C3N2N(c2ccccc2)c2ccccc2)c2ccccc12` (stereo not given), the z-score was -1.24. For the compound `COCC(=C=CC[C@H](O)c1cccc(OCCO)c1)CCO`, the z-score is 0.223.

As for `CC[C@@H]1C=C(C(=O)O)[C@H](c2ccc(C)cc2)N1S(=O)(=O)c1ccc(C)cc1`, the z-score is -0.557. Consider `O=C1NC(=O)C2C1C=CC(C(O)C1CC=CCC1)N2Nc1ccccn1` (stereo not given), for which the z-score was -0.629.

Take `COc1ccc(C(=O)Nc2cccc(CN3C(=O)[C@]4(O[C@H](CCn5cc(CCO)nn5)[C@@H]([Si](C)(C)c5ccc(OC)cc5)[C@@H]4C)c4ccccc43)c2)cc1`: the z-score is -0.856. As to `CS(=O)(=O)CCOC(=O)C1=CC(CCCO)=CC(c2ccc(CN3CCCC3)cc2)N(Cc2cccc(OC(F)(F)F)c2)C=C1C(=O)OCCS(C)(=O)=O` (stereo not given), the z-score is -0.804. As for `COC(=O)c1c2oc(c1C(=O)OC)C(=O)N[C@@H](C(C)C)Cn1cc(nn1)C1(CCCCC1)NC(=O)N[C@H](CO)CC2`, the z-score is 2.15. Then `O=C1O[C@@H](c2ccccc2)[C@@H](c2ccccc2)N2[C@@H](c3ccc(OCCO)cc3)[C@]3(C(=O)Nc4ccc(C#CCCO)cc43)[C@@H](C(=O)NC[C@H](O)c3ccccc3)[C@H]12`, with 0.591. With `CC(c1ccccc1)C(O)C1C=CC2C(=O)N(c3ccccc3)C(=O)C2N1Nc1ccccc1` (stereo not given), the z-score was -1.08. Regarding `CC1CC/C=C\[C@H]2OC34C=CCN(Cc5ccccc5)C(=O)[C@H]3N(C(C)CO)C(=O)[C@@H]4C2C(=O)O1` (stereo not given in full), the z-score was 0.537.
